Among all 85,000 compounds or so, about 440 (0.52%) showed an effect of 50% or more. Shown is part of a subset that was picked to be rich in strong results.
Experiment: In vitro enzyme assay to detect hydrolysis of chlorophenol red-beta-D-[…] directly proportional to the number of Toxoplasma stably expressing beta-galactosidase
Format: functional, organism-based, Toxoplasma gondii
Design: scale not given: in the data most compounds retested in dose-response had high values

Row | Compound | Percent Effect (50 µM) [%] | Percent Effect (10 µM) [%]
1 | CC(=O)Nc1ncc(S(=O)(=O)Nc2ccc3c(c2)OCCO3)s1 |  | 68.62
2 | COc1ccccc1CC1CCCN(C(=O)c2cc[nH]n2)C1 (centres undefined) |  | 4.307
3 | CC1(c2ccncc2)NC(=O)c2ccccc2N1 (centres undefined) | 11.28 | 
4 | NC(=O)c1ccc(OCC(=O)c2ccccc2F)cc1 | -5.248 | 
5 | CC(c1nc(C2CC2)no1)N1CCN(CC(=O)N2CCOCC2)CC1 (centres undefined) |  | 3.194
6 | CN(Cc1noc(C2CC2)n1)C1CCN(Cc2cccc(F)c2F)C1 (centres undefined) |  | 67.09
7 | N[C@@H]1CCC[C@@H](Oc2ccc(F)cc2Oc2ccccc2)[C@@H]1O |  | 2e-14
8 | CN(C)C1CCN(C(=O)CN(C)S(C)(=O)=O)CC1 | -9.436 | 
9 | O=C1CCCN1CCCNCc1cccs1 | 4.585 | 
10 | CCc1cc(NCc2cccnc2)n2nccc2n1 | 3.949 | 
11 | CCn1nc(C)c2nc(C(C)C)nc(NCC(C)O)c21 (centres undefined) |  | 75.76
12 | Cn1cc(-c2cnc(N3CCCC3)nc2)cc1C(=O)O |  | -6.676
13 | N#CCc1ccc(CO)cc1 | -0.5268 | 
14 | CN(C)c1cc(C2CCCN(C(=O)Cn3cc(Cl)cn3)C2)ccn1 (centres undefined) |  | 0.9748
15 | Cn1cc(CN(C(=O)c2ccc(N)nc2)C2CC2)cn1 | 96.08 | 
16 | O=C(Nc1ccccn1)NC1CCN(c2ccccc2OC(F)F)C1 (centres undefined) |  | 20.62
17 | CN(CCCC1CCCO1)C(=O)c1cccc(N)n1 (centres undefined) | 1.142 | 
18 | NC(=O)C1(O)CCN(Cc2nc(C3CCCC3)no2)C1 (centres undefined) | -5.906 | 
19 | CC(=O)Nc1ncc(S(=O)(=O)Nc2ccccc2)s1 |  | 62.69
20 | OCCNc1nccc(-c2c[nH]nc2-c2ccncc2)n1 |  | -1.451

Row | Compound | Percent Effect (50 µM) [%] | Percent Effect (10 µM) [%]
21 | O=C(O)C1CCCN1c1nc(-c2ccc(Cl)cc2)cc(C(F)(F)F)n1 (centres undefined) |  | 8.669
22 | CNc1cccnc1N(C)C | 57.74 | 
23 | Cc1nn(C)c2c(N3CCN(C(=O)c4ccccc4)CC3)ncnc12 |  | -3.825
24 | Cc1cc(C)cc(-n2ncc3c2CCCC3N)c1 (centres undefined) |  | 16.38
25 | Cc1n[nH]c(C)c1C(NC(N)=O)c1ccccc1 (centres undefined) | 2.289 | 
26 | COc1ccc(C2NC(=O)c3cccnc3N2)cc1F (centres undefined) | 6.983 | 
27 | CCN(CCCOC)CC(=O)Nc1cccc(OC)c1 | -2.356 | 
28 | C=C/C=c1\c(=C/C)oc2c(NCc3ccccc3)ncnc12 |  | 26.91
29 | CCNC(=O)c1nnn(Cc2ccccc2)c1OC |  | -0.1195
30 | N#CCCNC(=O)CN1CCCC1 | 96.45 | 
31 | CCN(C1CC1)S(=O)(=O)c1ccc(OC)c(C(N)=O)c1 | -4.702 | 
32 | CN(C)C(=O)c1ccc(Oc2ncccn2)cc1 | -3.725 | 
33 | COc1ccc(NS(=O)(=O)c2cnc(NC(C)=O)s2)cc1 |  | 74.55
34 | CC(=O)c1ccc(C(=O)NCCCOC(C)c2ccccc2)s1 (centres undefined) |  | -2.061
35 | O=C(N[C@@H]1CCOC[C@H]1O)c1ccncc1 | -0.1422 | 
36 | NS(=O)(=O)c1ccc2c(c1)N(CC(=O)NC1CC1)CC2 | 3.074 | 
37 | COc1ccc(CNCCn2cccn2)cc1OC | -8.387 | 
38 | COc1cccc(N2CCC(CNCc3cccc(C#N)c3)C2)c1 (centres undefined) |  | -3.388
39 | OC1CCN(c2ccnc(NCCc3ccccc3Cl)n2)C1 (centres undefined) |  | 73.82
40 | CCCn1ncc(-c2ccnc(NC3CCSC3)n2)c1C (centres undefined) |  | 16.2

Row | Compound | Percent Effect (50 µM) [%] | Percent Effect (10 µM) [%]
41 | N#CCCNC(=O)CN1CCCCC1 | -2.214 | 
42 | O=C(Nc1ccccn1)N1CCCN(C2CC2)CC1 | 3.024 | 
43 | COCCn1cncc1CN1CCCC(C)(c2ccccc2)C1 (centres undefined) |  | 0.6483
44 | CC(C)c1cc(NC(=O)c2cccnc2)[nH]n1 |  | 41.77
45 | CC(=O)c1ccc2c(c1)CCC(=O)N2C | 4.842 | 
46 | Cc1nc(CC(=O)NCCN2CCNC2=O)c(C)s1 | -2.42 | 
47 | Cc1cccc(OCc2ccc(C(=O)N3N=CCC3(O)C(F)(F)F)o2)c1 (centres undefined) |  | 93.63
48 | COCc1ccc(C(=O)N2CCN(CCS(C)(=O)=O)CC2)cc1 |  | -0.2262
49 | N#Cc1ccc(C(=O)N2CCCO2)nc1 | -1.519 | 
50 | COc1ccc(C(C)N(C)Cc2c(C(C)(C)C)[nH]c3ncccc23)cc1 (centres undefined) |  | -0.9197
51 | CN(CC(N)=O)Cc1cccc(C#N)c1 | -4.421 | 
52 | CN(Cc1cccc(C#N)c1)Cc1ccnc(N)c1 | 100.1 | 
53 | Cc1ccc(CNC(=O)c2cc(C)n(C)n2)o1 |  | 75.49
54 | Cc1cc(C(=O)NCC(C)C)nn1C |  | 9.135
55 | COCC(=O)N1CCCCCC1C1CCNCC1 (centres undefined) | -2.687 | 
56 | Cc1cccc(C(=O)N2C[C@@H](OCc3ccncc3)[C@@H]3OCCC[C@@H]32)n1.O=C(O)C(F)(F)F.O=C(O)C(F)(F)F |  | -3.452
57 | Cc1cc(C)c(C#N)c(N2CCC(Cc3ccccc3)CC2)n1 |  | -2.69
58 | N#CCCNC(=O)CN1CCCCCC1 | -10.45 | 
59 | Cc1cc(C)n(CC2CCCN2CCCS(C)(=O)=O)n1 (centres undefined) |  | 55.61
